Compound activity deposited in PubChem by National Center for Advancing Translational Sciences (NCATS).
NS1 inh: blocks influenza NS1 protein function | 0.4% of 270,000 active | AID 2326 | Potency, µM (highest dose often 46.1 µM), for inactives: top-dose activity, positive = more growth; further: potency means the concentration at half of the fitted maximal effect; actives are rising curves; nearly all actives have a fitted effect of over 50% in size
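Recovery from NS1-induced slow growth read by OD600 in budding yeast switched to galactose assay medium (pH 6.0, -URA) at 1:100 dilution. Compound 23 nl per well; the matching strain lacking NS1 serves as control.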
Pf growth 48h: P. falciparum growth inhibition at 48 hours (one generation) | P. falciparum luciferase growth in erythrocytes, 48 h | 5.9% of 310,000 active | AID 504832 | Potency, µM (series often up to 28.7 µM), without a hit: at the highest dose activity change, negative = inhibition, hits mostly inhibitors; active means well fitted inhibition curve with a large enough effect; inconclusive means small, poorly fitted or top-dose-only effect, or another doubt; inactive means no such curve, though single readings can be large or run the other way; further: potency means the concentration at half of the fitted maximal effect; on the % scale 0 is the no-effect control and ±100 the full control effect
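Parasite viability was followed by luminescence of a genomically integrated firefly luciferase. Cultures held 0.1% parasitemia at 2% hematocrit (final), incubated under 5% CO2 at 37 C.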
SARS PLP yeast: SARS-CoV PLP inhibition in yeast. S. cerevisiae expressing SARS-CoV PLpro, growth rescue. AID 485353. Potency, µM (doses to about 32.9 µM), inactives show at the top dose activity, positive = growth rescue, usual class: activators. 0.19% of 330,000 active; further: potency means the concentration at half of the fitted maximal effect; 0% is about no effect; nearly all actives have a fitted effect of over 55% in size
Shiga inhibitor: Shiga toxin inhibition. Vero cells, Shiga toxin protein synthesis inhibition reporter. AID 2315. 9.2% of 290,000 active. inhibition, % at 38.7 µM; in the data active means inhibition mostly above about 28%, no sharp cut-off; inactive means mostly below about 43%; further: 0% is about no effect
Cycloheximide cs: counter-screen hit for Shiga toxin inhibitors, cycloheximide; cell reporter, cycloheximide protein synthesis inhibition counterscreen; max response, %; 12% of 300,000 active; in the data active means max response mostly above about 13%, no sharp cut-off; inactive means mostly below about 14%; further: read at 38.3 µM for the half of the compounds with a filed dose; 0% is about no effect
Pf growth 96h: P. falciparum growth inhibition at 96 hours; P. falciparum luciferase reporter growth, 96 h; Potency, µM (series often up to 28.7 µM), for inactives: top-dose activity change, negative = inhibition, usual class: inhibitors; 6.9% of 320,000 active; AID 504834; active means well fitted inhibition curve with a large enough effect; inconclusive means small, poorly fitted or top-dose-only effect, or another doubt; inactive means no such curve, though single readings can be large or run the other way; further: potency means the concentration at half of the fitted maximal effect; on the % scale 0 is the no-effect control and ±100 the full control effect
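Plates of compound plus infected erythrocytes (2% hematocrit, 0.05% parasitemia final) incubate 96 hours, 37 C, 5% CO2. Detection reagent added; reduced luminescence from the parasites' luciferase reporter flags inhibition.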
* = called active by the depositor; ? = inconclusive; nt = not tested or not shown. Compounds with a hit are over-represented: about 21% of the library has one in this group of screens. Unless noted, the call rests on the fitted dose curve.

SMILES	NS1 inh	Pf growth 48h	SARS PLP yeast	Shiga inhibitor	Cycloheximide cs	Pf growth 96h
O=C(NC1CCCCC1)C(c1ccc(O)cc1)N(CC1CCCO1)C(=O)C1COc2ccccc2O1 (stereo not given)	3%	nt	0%	-12	-2	7.4µM*
CC1=C(C(=O)OCC(C)C)C(c2cccc(F)c2)N2C(=O)C(C)SC2=N1 (stereo not given)	?	10µM*	-15%	-7	-3	12µM*
O=C1c2ccccc2S(=O)(=O)N1CC1CC(c2ccccc2)=NO1 (stereo not given)	-36%	37%	17%	89*	44*	11%
CCN1CCN(c2ccc(Cl)cc2NC(=O)c2ccc(-n3nc(C)cc3C)cc2)CC1	nt	4.1µM*	-1%	nt	nt	?
c1ccc2c(NC3=NCCCCS3)cccc2c1	4%	7%	14%	22	-4	-22%
Cc1ccc2c(CN3CC=C(c4ccccc4)CC3)cc(=O)oc2c1C	-9%	5.2µM*	4%	26	8	3.3µM*
CCOC(=O)C1(Cc2ccccc2C(F)(F)F)CCN(C2CCN(C(C)C)CC2)CC1	1%	6%	-1%	-9	-4	15µM*
Cc1ccc(CNC(=O)CN2C(=O)CSc3ccc(S(=O)(=O)N4CCCCC4)cc32)cc1	8%	?	1%	-9	0	19%
Clc1cccc(CN2CCN(Cc3ccco3)CC2)c1	1%	5%	0%	-1	8	16%
CCc1ccccc1NC(=O)[C@@H]1CCC(=O)N1C1OC(=O)c2ccccc21 (stereo not given in full)	-7%	41%	6%	-9	-3	1%
O=C(CCc1ccc(Oc2cc([N+](=O)[O-])cc([N+](=O)[O-])c2)cc1)N1CCCCC1	-1%	12µM*	-33%	20	10	?
COc1ccc(C=Nc2c(O)ccc3ccccc23)cc1OC	-1%	nt	nt	nt	nt	nt
O=c1c2c3c(sc2[nH]c(=S)n1Cc1ccco1)CCC3	5%	53%	-1%	16	1	46%
Cc1cccc(C)c1NC(=O)NN=C1CCCCC1	-4%	-13%	0%	-2	3	3%
COc1ccc(NC(=O)CN(C)CC(=O)Nc2ccc(Cl)c(S(=O)(=O)N(C)C)c2)cc1	nt	-15%	6%	45	1	?
Cc1nn(C)cc1CNC(=O)/C=C/c1cnn(C)c1	7%	5%	6%	9	-2	8%
CC1=Nc2cc(C(=O)O)ccc2Sc2ccc(C)cc21	nt	-5%	4%	36	20*	?
CCOC(=O)Cc1csc(NS(=O)(=O)Cc2ccccc2)n1	-2%	3%	3%	9	-1	21%
CCOC(=O)N1CCN(C(=O)c2ccc3c(c2)N=C(C)c2cc(Cl)ccc2S3)CC1	-16%	9.3µM*	0%	-5	-2	?
COc1cc(CCC(=O)OCc2ccccc2C#N)cc(OC)c1OC	-3%	32%	0%	-6	-1	31%
Oc1ccc(-c2nc3ccccn3c2NCc2ccco2)cc1	2%	30%	-4%	37*	35*	61%
COC(=O)Cn1c(=NC(=O)c2cccc(OC)c2)sc2cc(OC)ccc21	14%	0%	-7%	30	10	?
CN(CCCNC(=O)CCC(=O)N1CCOc2ccc(Cl)cc21)Cc1ccccc1	3%	3%	1%	-2	1	15µM*
N#C/C(=C\c1ccc(C(=O)O)cc1)S(=O)(=O)c1cc(Br)ccc1Br	nt	19%	-2%	-5	-3	-5%
O=C(Nc1ccc(OCc2ccccc2)cc1)c1ccccc1	nt	20%	1%	26	14*	0%
SMILES	NS1 inh	Pf growth 48h	SARS PLP yeast	Shiga inhibitor	Cycloheximide cs	Pf growth 96h
Cc1ccc(S(=O)(=O)NCc2nc3nc(C)cc(C)n3n2)c(C)c1	-1%	32%	0%	-2	-2	?
O=C(CSCCO)Nc1ccc(C23CC4CC(CC(C4)C2)C3)cc1	11%	215%	-13%	53*	24*	51%
Cc1c2ccncc2c(C)c2c1[nH]c1ccccc12	-31%	1µM*	-4%	2	5	1µM*
O=c1[nH]c2cc(S(=O)(=O)CCO)ccc2o1	2%	6%	0%	-3	2	25%
CC(=O)/C=C(\C)N=Nc1c(O)[nH]c2ccccc12	-7%	16%	0%	56*	32*	0%
CCOc1ccc(N(C(=O)Cn2nnc3ccccc32)C(C(=O)NC(C)(C)CC)c2cccn2C)cc1 (stereo not given)	10%	13µM*	-13%	11	-1	2%
Nc1c(Cl)cc(C2=NCCn3nc4cc([N+](=O)[O-])ccc4c32)cc1Cl	nt	?	-5%	nt	nt	?
O=C(NC1=C(Nc2ccc(Cl)cc2)C(=O)c2ccccc2C1=O)c1ccccc1	-13%	0.13µM*	10%	38	24*	0.1µM*
CCc1ccc(OC(C)c2nnc(SCC(=O)Nc3ncccc3C)n2C)cc1 (stereo not given)	-12%	9%	19%	-3	0	-12%
Clc1ccc(Cc2noc(-c3cccs3)n2)cc1	5%	151%	11%	93*	53*	nt
CCOC(=O)c1c(C)n(C)c2ccc(OC)c(NC(=O)CCN3CCC(Cc4ccccc4)CC3)c12	2%	?	0%	-2	0	?
CCNC(=O)/C=C1\NC(C)(C)Cc2c1ccc1ccccc21	-11%	nt	-11%	-9	0	?
Cc1cccc(CSCc2nnc(N)s2)c1	-6%	8%	4%	39*	19*	34%
COc1ccc(-c2c(C)c3ccc(O)cc3oc2=O)cc1	-15%	48%	-3%	50*	53*	55%
CC(NC(=O)c1ccc([N+](=O)[O-])cc1Cl)C1CC2CCC1C2 (stereo not given)	1%	-26%	-2%	43	14*	?
COc1ccc2c(c1)c(CC(=O)Nc1ccc(C)cc1)c(C)n2C(=O)c1ccc(Cl)cc1	2%	nt	1%	-9	-1	-13%
CC(=O)c1cccc(NC(=O)CCc2nnc3ccc(N4CCOCC4)nn23)c1	9%	-11%	22%	-13	-1	10µM*
O=C(Nc1ccc(OCc2ccccc2)cc1)c1cccnc1	-8%	nt	2%	41*	20*	-12%
C=CCN=Cc1sc2ccc(OCC)cc2c1O	-3%	120%	-15%	153*	51*	78%
COc1cc(-c2cc(C(=O)Nc3ccc(O)cc3)c3ccccc3n2)cc(OC)c1OC	1%	?	1%	-8	-2	?
CNc1ccc(C(=O)N2CCN(S(=O)(=O)c3ccc4c(c3)OCCCO4)CC2)cc1[N+](=O)[O-]	-25%	?	-5%	-5	-2	12µM*
C=COC(=O)c1sc2nc(C)cc(C)c2c1N	-9%	38%	-1%	19	13	-14%
O=C(NCCO)c1ccc2c3n(nc2c1)-c1ccccc1CO3	1%	3%	-3%	44*	39*	238%
Cc1ccc(-c2nc(C#N)c(NCCc3ccccn3)o2)cc1	-15%	nt	-9%	36	17*	30%
